Screening results as filed in PubChem.
A340 absorber – absorbance at 340 nm; compound absorbance at 340 nm, fold over control; fold change at 10 µM; 65,000 tested, under 10 active; AID 708;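 active means at 10 µM dose, initial 340 nm absorbance at least 2 fold that of control wells; inactive means change under 2 fold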;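 further: initial absorbance extrapolated from kinetic A340 decline of NADH oxidation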
NADH coupling – blocks coupling enzymes of NAD/NADH assays | IC50, µM (top dose mostly 10 µM) | coupled PK/LDH NADH assays, four targets | hit rate 0.02% among 65,000;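 active means single-dose screening hits from any of four coupled enzyme assays that gave an IC50 when retested across doses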;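 further: the DPM-DC format reads NADH fluorescence rather than 340 nm absorbance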
MK inhibit – inhibitors of Streptococcus pneumoniae mevalonate kinase. inhibition, % at 10 µM. purified MK, PK/LDH-coupled NADH absorbance 340 nm. hit rate 0.48% among 65,000;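 active means ranked among the strongest by inhibition in the single 10 µM screen, a fixed top-ranked set picked for dose follow-up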
Autofluor 339 – intrinsic fluorescence of library compounds, ex339/em460 – biochemical, MLSMR library, data from DPM-DC assay, artefact control, profiling panel. compound autofluorescence, ex339/em460 nm, NADH buffer; hits give high values; 1 = no-compound wells, NADH background. fluorescence fold increase at 10 µM. hit rate 5.5% among 65,000. AID 709;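 active means at 10 µM, mean starting fluorescence two-fold or more over control wells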;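 further: signal is the first read of a kinetic run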
Spn DPM-DC inh – inhibitors of Streptococcus pneumoniae diphosphomevalonate decarboxylase; hit rate 0.49% among 65,000; calls only at 10 µM; purified DPM-DC, PK/LDH coupled NADH fluorescence; AID 556;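 active means the 320 compounds with the highest percent inhibition in the single-dose primary screen, excluding strongly autofluorescent ones, cut at about 32% in these data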;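 further: kinetic rate of NADH fluorescence loss reporting ADP formed by the decarboxylase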
PMK inhibit – S. pneumoniae PMK inhibition. purified PMK, PK/LDH-coupled NADH absorbance 340 nm. inhibition, % at 10 µM. hit rate 0.49% among 65,000. AID 539;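 active means top-ranked compounds by inhibition in the single 10 µM screen, taking a fixed number of the strongest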
Numbers stand for hits; i = inactive; nt = no result shown; + = active, no number; ! = a repeat was not active. Sampled rows, rich in hits. Any-hit rate of the full collection: about 6.8%.

SMILES	A340 absorber	NADH coupling	MK inhibit	Autofluor 339	Spn DPM-DC inh	PMK inhibit
CC(C)[C@H](NC(=O)NCc1ccco1)C(=O)O	i	i	i	i	i	i
CC(C)C(=O)Nc1c2c(nc3ccccc13)N(C)CC2	i	i	i	2.2	nt	i
N#Cc1cc2c(nc1SCc1cccnc1)CCCCC2	i	i	i	i	i	i
Cc1ccc(C2C(C(=O)c3cc4ccccc4o3)=C(O)C(=O)N2CCCN(C)C)cc1 (configuration not stated)	i	i	i	i	i	i
CSc1ccc(C2Nc3ccccc3-c3cc(C)nn32)cc1 (configuration not stated)	i	i	i	2	i	i
COc1ccc(NC(=O)CNS(=O)(=O)c2cccc3nonc23)c(OC)c1	i	i	i	i	i	i
O=C(CN1CCN(S(=O)(=O)c2cc(Cl)ccc2Cl)CC1)Nc1ccc2c(c1)OCCO2	i	i	i	i	i	i
CCOC(=O)c1cc2c(=O)n3ccccc3nc2n(Cc2ccccc2Cl)c1=N	i	i	i	2.3	nt	i
Cc1nn(-c2ccccc2)c2nc(-c3ccco3)cc(C(=O)O)c12	i	i	i	2	nt	i
CCCCCC(=O)Nc1ccc2oc(-c3cccnc3)nc2c1	i	i	i	3.7	nt	i
CCn1nc(NC(=O)c2ccco2)c2cc3ccccc3nc21	i	i	i	i	i	i
Cc1nc2ccc(NC(=O)N3CCSCC3)cc2nc1C	i	i	i	i	nt	i
COC(=O)[C@@H](NC(=O)N1CCN(c2cccc(C(F)(F)F)c2)CC1)C(C)C	i	i	i	i	i	30.0
COc1cc(CNc2ccc3[nH]c(=O)[nH]c3c2)cc(Cl)c1OCC(=O)NC(C)(C)C	i	i	i	3	i	i
Clc1ccc2nc(N3CCNCC3)nc(-c3ccccc3)c2c1	i	i	i	2.3	nt	i
COC(=O)c1cc(NC(=O)Cn2c(=O)cnc3ccccc32)cc(C(=O)OC)c1	i	i	i	i	i	i
Cc1csc(NC(=O)c2ccoc2C)n1	i	i	i	i	i	i
CN(C)/C=C1\C(=O)c2ccc(N(C)C)nc2CC1c1ccccc1 (configuration not stated)	i	i	i	2	i	i
Cc1cccc(C2Nc3ccccc3C(=O)N2CCc2ccccc2)n1 (configuration not stated)	i	i	i	2.2	nt	i
CCOc1ccc(-c2nc(C#N)c(N3CCCCCC3)o2)cc1	i	i	i	2.4	nt	i
COC(=O)c1[nH]c2cccc(OC)c2c1NC(=O)CCN1CCC(C(N)=O)CC1	i	i	i	2.9	i	i
O=C(Nc1ccc(-c2noc(CCc3ccccc3)n2)cc1)c1ccco1	i	i	i	i	i	i
CCOC(=O)COc1ccc2c(c1)C(=O)CC(C)(C)O2	i	i	i	4.8	nt	i
CCn1c(SCc2cc(=O)[nH]c3ccccc23)nc2c1c(=O)n(C)c(=O)n2C	i	i	i	i	i	i
Nc1c(C(=O)NCCN2CCOCC2)c2nc3ccccc3nc2n1CCc1ccccc1F	i	i	i	3.91	nt	i
SMILES	A340 absorber	NADH coupling	MK inhibit	Autofluor 339	Spn DPM-DC inh	PMK inhibit
COc1ccccc1OCc1nnc(SCC(=O)N2CCCCC2)n1-c1ccccc1	i	i	i	i	i	i
Cc1cccc(C)c1NC(=O)N1CCC(c2nc3ccccc3o2)CC1	i	i	i	i	i	i
C#CC(C)(CC)NC(=O)c1cc(OC)c(OC)c(OC)c1 (configuration not stated)	i	i	i	i	i	i
Cc1nc2oc3c(NCc4ccccc4)ncnc3c2c2c1COC(C)(C)C2	i	i	i	2.5	i	i
c1ccc(NC(=NCc2ccco2)c2ccccc2)cc1	i	i	i	i	i	27.0
Clc1ccccc1OCCN1CCCCC1	i	i	41.0	i	i	i
Nc1cc(N)cc(-c2nc3ccccc3[nH]2)c1	i	i	i	2.2	+	i
CCOC(=O)c1cc2c(=O)[nH]ccc2nc1C	i	i	i	3.7	nt	i
CCN(CC)C(=O)CC(c1ccc(F)cc1)c1ccco1 (configuration not stated)	i	i	i	i	i	i
CC1CC(C)CN(S(=O)(=O)c2ccc(C(=O)Nc3nnc(-c4cccs4)o3)cc2)C1 (configuration not stated)	i	i	i	3.8	nt	i
O=C1NC(=O)C(CC(=O)N(c2ccccc2)C2(C(=O)NC3CCCC3)CCCCC2)N1 (configuration not stated)	i	i	i	i	+	i
COc1cc(C(=O)NCc2cn3cccc(C)c3n2)cc(OC)c1OC	i	i	i	i	i	i
COCCn1cc(C(=O)N2CCC(C)CC2)c2c3ccccc3n(C)c2c1=O	i	i	i	4.8	nt	i
O=C(CN(C(=O)CCC(=O)Nc1nccs1)c1ccc(F)c(Cl)c1)NCc1ccco1	i	i	i	i	i	i
Cc1ccnc2ccc(-c3nc4ccccc4o3)cc12	i	i	i	5	nt	i
Cn1c(=O)c2c(SCc3ccccn3)nc(-c3ccccc3)nc2n(C)c1=O	i	i	i	i	i	i
COc1ccc(C)cc1-n1nnnc1SCC1CCCCO1 (configuration not stated)	i	i	i	i	i	i
Cc1sc2nc3n(c(=O)c2c1C)CCCS3	i	i	i	i	i	i
CC(=O)COc1ccc2c3c(c(=O)oc2c1)CCCC3	i	i	i	3.9	nt	i
COc1ccc2[nH]c(C)c(CN3CCCC(C)C3)c(=O)c2c1 (configuration not stated)	i	i	i	2.1	i	i
O=c1cc(N2CCOCC2)[nH]c(=O)n1-c1ccc(Br)cc1	i	i	i	i	i	i
CCOC(=O)c1[nH]nc(C(=O)c2ccc(Br)cc2)c1O	i	i	i	i	i	29
CCOc1ccc2[nH]c(=O)c(=O)[nH]c2c1	i	i	i	2.2	i	i
CC(C)(C)c1csc(NC(=O)c2cccs2)n1	i	i	i	i	i	i
CN(C)Cc1cn(CCC(=O)O)c2ccccc12	i	i	i	i	i	i
SMILES	A340 absorber	NADH coupling	MK inhibit	Autofluor 339	Spn DPM-DC inh	PMK inhibit
Cc1cccn2c(=O)c3cc(C(=O)NCc4ccco4)c(=N)n(CCc4ccccc4)c3nc12	i	i	i	3.8	nt	i
COC1Cc2ccccc2N(C(=O)N2CCN(CCO)CC2)c2ccccc21 (configuration not stated)	i	i	i	i	i	i
CCOC(=O)c1cc(C(=O)OCC)c2cc(Br)ccc2n1	i	i	i	i	i	i
CCn1c(=N)c(C(=O)NC)cc2c(=O)n3cccc(C)c3nc21	i	i	i	3.86	nt	i
CCN(CC)S(=O)(=O)c1cccc(C(=O)OCc2cc(=O)n3nc(C)sc3n2)c1	i	i	i	i	i	i
CCNC(=O)Cc1ccc(NS(=O)(=O)c2ccc(F)cc2)cc1	i	i	i	i	i	i
COc1ccccc1-c1c(C)nn2c(NCCN3CCCC3)cc(C)nc12	i	i	i	i	i	i
CCCC(=O)Nc1cccc(-c2nc3ccccc3o2)c1	i	i	i	i	i	i
